In the library only some 4% were active in any assay of this set; here they are far more common.
Rv3671c protease = inhibitors of M. tuberculosis serine protease Rv3671c | inhibition, % at 5.96 µM | 0.048% of 320,000 active | P9WHR9; in the data active = inhibition above about 38%;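 note: extracellular domain of Rv3671c used as enzyme; 0% = enzyme with DMSO and 100% = no enzyme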
RecA splice inh = inhibitors of M. tuberculosis RecA intein splicing. 0.75% of 290,000 active. cell-free RecA intein splicing, fluorescence. AID 2221. inhibition, % (no concentration beside the values). P9WHJ3; in the data active = inhibition above about 30%;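 note: 0% = vehicle wells and 100% = reference inhibitor control wells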
Target sequence (P9WHJ3 whole entry, looked up, canonical isoform): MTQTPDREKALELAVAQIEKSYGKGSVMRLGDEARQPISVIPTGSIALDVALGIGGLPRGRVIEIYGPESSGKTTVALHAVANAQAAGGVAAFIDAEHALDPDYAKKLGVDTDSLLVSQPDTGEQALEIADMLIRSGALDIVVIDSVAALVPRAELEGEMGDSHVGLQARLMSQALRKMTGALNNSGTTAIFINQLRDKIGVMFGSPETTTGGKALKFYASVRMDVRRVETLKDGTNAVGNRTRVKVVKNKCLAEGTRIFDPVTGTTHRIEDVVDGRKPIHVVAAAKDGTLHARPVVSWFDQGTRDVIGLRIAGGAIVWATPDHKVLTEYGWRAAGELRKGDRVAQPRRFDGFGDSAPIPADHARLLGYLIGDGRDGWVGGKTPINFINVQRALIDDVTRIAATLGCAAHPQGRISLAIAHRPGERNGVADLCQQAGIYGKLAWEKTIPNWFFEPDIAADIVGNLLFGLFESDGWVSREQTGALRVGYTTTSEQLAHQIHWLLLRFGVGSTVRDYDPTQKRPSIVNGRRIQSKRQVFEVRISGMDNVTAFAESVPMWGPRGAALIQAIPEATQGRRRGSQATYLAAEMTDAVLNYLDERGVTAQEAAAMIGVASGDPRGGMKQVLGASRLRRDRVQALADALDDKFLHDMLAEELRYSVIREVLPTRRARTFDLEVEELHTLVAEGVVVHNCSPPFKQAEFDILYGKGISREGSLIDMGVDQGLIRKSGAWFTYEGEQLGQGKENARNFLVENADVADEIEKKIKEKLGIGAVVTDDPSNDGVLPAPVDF
GDH-TPI counter = counter-screen for M. tuberculosis FBA inhibitors: GDH-TPI coupled enzymes | inhibition, % at 4.8 µM | GDH-TPI coupled enzyme counterscreen, NADH absorbance | 1.2% of 360,000 active; in the data active = inhibition above about 30%;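 note: 0% = DMSO wells and 100% = wells lacking the enzyme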
Mtb UGM inh = Mtb UDP-galactopyranose mutase inhibition. inhibition, % at 10 µM. 0.06% of 320,000 active. purified UGM, fluorescence polarization probe displacement. P9WIQ1. AID 504406; in the data active = inhibition above about 10%, passing the limit was not always enough
Mtb betalactam = beta-lactam sensitization of Mtb H37Rv; AID 434955; 0.27% of 330,000 active; inhibition, % at 25 µM; M. tuberculosis H37Rv growth with meropenem, percent inhibition; call rule not given here;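 note: growth measured after seven days incubation then overnight dye step; 0% = bacteria only wells and 100% = bacteria with antibiotic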
FBA Mtb inh = inhibitors of M. tuberculosis fructose-bisphosphate aldolase | P9WQA3 | purified M. tuberculosis FBA, fluorescence read-out | inhibition, % at 1 µM | 2.3% of 360,000 active | AID 588726; in the data active = inhibition above about 27%;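 note: 0% = vehicle and 100% = reference inhibitor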
Starred values were filed as active, the others as inactive; ? = inconclusive; . = no result shown; + = active, no number.

SMILES | Rv3671c protease | RecA splice inh | GDH-TPI counter | Mtb UGM inh | Mtb betalactam | FBA Mtb inh
COc1ccc(C(=O)N/C(=C\c2ccc([N+](=O)[O-])cc2)C(=O)NC(CCSC)C(=O)O)cc1 (stereo unspecified) | -8.9 | 6.0 | 33.5* | 3.0 | 1.5 | 0.5
O=C(N/N=C/c1ccc[nH]1)c1c[nH]c2ccccc12 | . | -10.4 | 32.2* | . | . | 2.4
COc1ccc(NC(=O)/C(=C/c2cccs2)NC(=O)c2ccco2)cc1 | 3.1 | -0.8 | 44.8* | -2.8 | -9.8 | 3.5
O=C(/C=C/c1cccs1)Nc1ccc(S(=O)(=O)Nc2ncccn2)cc1 | -12.2 | 2.8 | 44.9* | 3.5 | 3.0 | 1.6
O=Cc1ccc(N2CCCCCC2)cc1 | 1.0 | -0.4 | 33.8* | -0.9 | 33.4 | 0.6
Cc1c(N=C2N=C(NC(=O)c3ccc(F)cc3)c3ccccc32)c(=O)n(-c2ccccc2)n1C | -0.5 | . | 6.8 | 18.1* | -1.6 | -4.5
Cc1c(C)c(C)c2[nH]c(-c3ccc4c(c3)OCO4)nc2c1C | -0.5 | -1.6 | 3.2 | 0.5 | 97.0 | 173.2*
CN(CC(=O)NCc1cccs1)CC(=O)Nc1ccccc1Cl | . | . | 0.0 | . | . | 1.6
CCN(CC(=O)Nc1ccc(NC(C)=O)cc1)C(=O)CSCc1c(C)noc1C | 2.3 | -0.1 | -3.8 | -1.7 | 2.7 | -1.8
O=C(Nc1nc2cc3c(cc2s1)OCO3)C1=COCCO1 | -7.2 | 9.3 | 42.3* | 2.9 | 0.5 | -4.7
Cc1ccc(OCCNC(=O)CCc2ccccc2)cc1C | -6.0 | 0.3 | 5.2 | -1.4 | -12.4 | 0.3
Cc1ccccc1N1CCN(C(=O)c2cc(C3CC3)nn2-c2ccccc2)CC1 | 10.1 | . | -1.5 | 0.8 | 2.1 | -1.7
CCCCc1ccc(NC(=O)CSc2nc(=O)n(CCCN3CCOCC3)c3c2CCC3)cc1 | -2.9 | 10.0 | 10.8 | -0.1 | -2.4 | -2.8
C=CCOc1ccc(/C=C2\SC(=S)N(NS(=O)(=O)c3ccccc3)C2=O)cc1 | -4.1 | 12.5 | 9.5 | 1.2 | 3.1 | -3.1
O=c1cc(SCc2ccccc2)nc[nH]1 | . | . | -8.5 | . | . | -3.8
CCOC(=O)C1=C(C)N(c2ccc(OC)cc2)C(=O)/C1=C\c1ccc(O)c(OCC)c1 | 5.5 | 5.3 | 1.3 | -4.5 | -3.0 | 0.8
Cn1c(=S)c2[nH]c(SCC3CCCO3)nc2n(C)c1=O (stereo unspecified) | . | . | 25.2 | . | . | -0.2
Cc1cccn2c(=O)c3cc(C(=O)NCCc4ccccc4)c(=N)n(CCCn4ccnc4)c3nc12 | 2.0 | -6.2 | -3.8 | 1.4 | 79.7 | 128.8*
Cc1nnc(NC(=O)C2CC(=O)N(C(C)c3ccccc3)C2)s1 (stereo unspecified) | 3.1 | -0.4 | -12.4 | -2.5 | -14.7 | 0.9
CCOc1cc(-c2nc3ccccc3s2)ccc1O | -1.1 | 2.5 | 27.8 | -2.3 | 95.9 | +
Cc1ccsc1/C=N/Nc1nc2ccccc2[nH]1 | . | 2.3 | 31.9* | . | . | 5.2
COc1ccc(C(=O)N/N=C\c2ccc(OC)c(COc3ccccc3Br)c2)c(OC)c1 | -98.9 | 5.3 | 35.4* | -1.4 | 1.5 | 7.7
Cc1ccc(S(=O)(=O)N2CCCCC2)cc1NC(=O)COC(=O)c1cccc(O)c1 | . | . | -10.1 | . | . | -1.8
COc1ccc(CCC(=O)Nc2cc(S(=O)(=O)N3CCCCC3)ccc2N(C)C)cc1 | 7.4 | . | 1.8 | -0.6 | -10.4 | -1.1
Cc1ccc(S(=O)(=O)N2C[C@H]3N(C(=O)OC(C)C)N(C(=O)OC(C)C)C[C@H](OC(=O)Nc4cccs4)[C@@]3(O)C2)cc1 | . | . | 0.0 | . | . | -2.9
SMILES | Rv3671c protease | RecA splice inh | GDH-TPI counter | Mtb UGM inh | Mtb betalactam | FBA Mtb inh
Cc1ccc(C(=O)N/N=C\c2ccc(-c3ccc(Cl)cc3)o2)cn1 | 3.6 | 2.5 | 31.3* | 4.0 | 99.2 | 1.8
Cc1ccc(N(C)S(=O)(=O)c2cccc(C(=O)Oc3ccc4c(C)cc(=O)oc4c3)c2)cc1 | -13.1 | 1.0 | 1.5 | 2.8 | -3.1 | 131.3*
CCc1c(C)c2ccc(O)c(CN(C)C)c2oc1=O | 2.5 | -137.0 | 17.9 | 4.8 | -4.1 | +
Cc1ccc2nc(-c3ccc(NS(=O)(=O)c4ccc(F)c(F)c4)cc3)sc2c1 | -173.6 | 3.9 | 27.8 | 0.6 | 16.9 | +
CCOC(=O)c1cnn2c1[nH]c(=O)c1ccccc12 | 0.1 | . | 9.3 | 0.3 | -1.9 | 30.0*
COc1ccc(OCc2nnc(SCC(=O)Nc3cccc(C(C)=O)c3)o2)cc1 | -3.5 | . | 1.8 | -0.6 | 0.6 | 2.0
COc1ccccc1CN(C)C(=O)CN1CCN(C(=O)c2cccs2)CC1 | -0.4 | . | 2.5 | 1.3 | -7.7 | 0.0
CCCC(=O)OCC(=O)Nc1ccc([N+](=O)[O-])cc1C#N | -7.0 | 7.2 | 25.8 | 0.2 | 0.0 | 1.8
Nc1n[nH]c(N)c1N=Nc1ccccc1F | 4.7 | -1.3 | 38.0* | -2.6 | 7.3 | 1.0
Cc1ccc(C2C(C#N)=C(N)Oc3nc(-c4ccccc4)[nH]c32)o1 (stereo unspecified) | -6.2 | 89.4* | 18.1 | 1.9 | 2.3 | -0.8
CCNC(=S)NNC(=O)c1cc(-c2cccc(OC)c2)nc2ccccc12 | 9.4 | 1.0 | -0.4 | 0.7 | 5.0 | -0.6
O=C1N/C(=N/S(=O)(=O)Cc2ccccc2)S/C1=C/c1ccc2c(c1)OCO2 | -20.8 | 2.3 | 35.4* | -1.4 | -6.1 | 2.8
O=C(Cc1ccc(Br)cc1)OCC(=O)N1CCOCC1 | -8.8 | . | 9.9 | 4.6 | -5.8 | -3.5
COc1ccc(/C=N/Nc2ccc(C(=O)O)cc2)cc1OC | 5.6 | -1.1 | 46.8* | -0.9 | 4.8 | -1.7
CCCCNC(=O)C1(C)CCN1C(=O)c1cccnc1Oc1ccccc1 (stereo unspecified) | . | . | -1.8 | . | . | -3.3
COC(=O)c1sc(S(=O)(=O)N2CCCCC2C)c(C(=O)OC)c1C (stereo unspecified) | 5.4 | . | 9.2 | -3.3 | -5.8 | 3.0
COc1cccc(Oc2c(C)oc3c(CN4CCCCC4)c(O)ccc3c2=O)c1 | 1.9 | -4.1 | 21.7 | 0.1 | -2.6 | 179.2*
CCOC(=O)c1ccc(NC(=O)/C=C/c2cccs2)cc1 | -13.7 | 5.0 | 31.6* | 3.1 | 6.7 | -1.4
COc1ccccc1N(CC(=O)N1CCN(c2ccc(F)cc2)CC1)S(=O)(=O)c1ccc(C)cc1 | -5.5 | -0.6 | 3.1 | -0.1 | -11.3 | 2.9
COc1cccc(C(=O)OCC(=O)NCC2CCCO2)c1 (stereo unspecified) | 3.9 | . | 1.8 | -0.4 | 3.4 | 0.6
CCCn1nc(C(=O)Nc2cccc(S(=O)(=O)N(C)c3ccccc3)c2)c2ccccc2c1=O | -67.4 | . | 25.9 | -3.3 | -0.9 | 3.4
O=C(Nc1nc2cc3c(cc2s1)OCCO3)c1ccco1 | -6.0 | 0.9 | 34.7* | -0.4 | ? | -0.4
CC1(C)CC(=O)C=C(Nc2ccc(S(N)(=O)=O)cc2)C1 | -9.2 | -1.1 | 38.1* | -3.1 | -5.1 | 2.3
CN1CCN(c2ncnc3c2ncn3[C@H]2CN(Cc3ccco3)C[C@@H](CO)O2)CC1 | . | . | 8.2 | . | . | -1.5
CCOc1cc(CN2CCc3c([nH]c4ccccc34)C2)ccc1OC | . | -1.8 | 2.6 | -1.4 | -4.2 | -0.8
COc1ccc2cc(C(=O)NCc3ccccc3)[nH]c2c1 | . | -1.2 | -5.6 | 1.1 | -2.1 | 6.2
N=C1/C(=C/c2ccc(-c3cccc(C(=O)O)c3)o2)C(=O)N=C2SC(CC(=O)N3CCOCC3)=NN12 | -6.7 | -3.7 | 7.9 | 5.7 | 3.2 | -6.7
Cc1ccc(NC(=O)OC(C)N2CCCCC2)cc1NC(=O)OC(C)N1CCCCC1 (stereo unspecified) | . | . | 9.7 | . | . | 1.4
COCCNC(=O)c1cc2c(c(-c3cccc(C#Cc4ccc(OC)c(OC)c4)c3)n1)[C@@H](CCO)N(S(=O)C(C)(C)C)C2 (stereo partly specified) | . | . | . | . | . | -0.8
